Measured values: the supplement of paper PMC10849652
About 7,900 targets were measured; listed, in parts, are those with a hit and a random draw of the rest. About 0.6% of all pairs of compound and target were hits. Unmarked numbers belong to inactive results.

Key:
Test in all cases: log2 fold change, soluble protein after heating vs DMSO (PISA); higher = thermal stabilisation; K562 cells, 10 uM, 30 min; active = over 0.2 and 3.5 SD of the protein, either way, in both replicates (recomputed)
[1] = compound: Cc1ccc(NC(=O)c2ccc(CN3CC[C@H](N(C)C)C3)c(C(F)(F)F)c2)cc1Nc1nccc(-c2cncnc2)n1 [bafetinib]
Outline: (§1)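 Values are thermal stability changes relative to control samples and are taken from duplicates. They are stated as log2 fold changes. Before quantification by TMTpro 16plex LC-MS/MS with equalised channel sums, K562 cells at 2×10^6 cells/mL were treated with 10 μM compound for 30 min, heated in aliquots for 3 min across 48°C-58°C, pooled, extracted in PBS with 0.5% NP-40 at 4°C, and centrifuged at 21,000xg for 90 min to give the soluble supernatant.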

[2] = compound: Cc1cccc(CC(=O)N2CCc3c2ccc(-c2cn(C)c4ncnc(N)c24)c3F)n1
Outline: as §1

[3] = compound: Cc1cn(-c2cc(NC(=O)c3ccc(C)c(Nc4nccc(-c5cccnc5)n4)c3)cc(C(F)(F)F)c2)cn1 [nilotinib]
Outline: as §1

[4] = compound: Cc1nc(Nc2n[nH]c3c2CN(C(=O)N[C@H](CN(C)C)c2ccccc2)C3(C)C)c2sccc2n1
Outline: as §1

[5] = compound: Cc1nc(Nc2ncc(C(=O)Nc3c(C)cccc3Cl)s2)cc(N2CCN(CCO)CC2)n1 [dasatinib]
Outline: as §1

[6] = compound: Cc1ncc(-c2ccnc(Nc3ccc(S(C)(=O)=O)cc3)n2)n1C(C)C
Outline: as §1

[7] = compound: Cn1cc(-c2ccc3c(c2)CCN3C(=O)Cc2cccc(C(F)(F)F)c2)c2c(N)ncnc21
Outline: as §1

[8] = compound: Cn1cc(-c2ccc3nnc(C(F)(F)c4ccc5ncccc5c4)n3n2)cn1
Outline: as §1

[9] = compound: Cn1cncc1[C@@](N)(c1ccc(Cl)cc1)c1ccc2c(c1)c(-c1cccc(Cl)c1)cc(=O)n2C [tipifarnib]
Outline: as §1

[10] = compound: FC(F)(F)c1ccc(/C=C/c2nc(COc3ccc(CCCCn4ccnn4)cc3)co2)cc1 [mubritinib]
Outline: as §1

PDE2A (UniProt O00408)
log2 fold change [1]: 0.021
log2 fold change [2]: -0.02
log2 fold change [3]: 0.023
log2 fold change [4]: 0.016
log2 fold change [5]: -0.103
log2 fold change [6]: -0.012
log2 fold change [7]: 0.063
log2 fold change [8]: -0.03
log2 fold change [9]: -0.031
log2 fold change [10]: -0.051

PARG (UniProt Q86W56)
log2 fold change [1]: 0.166
log2 fold change [2]: 0.118
log2 fold change [3]: 0.004
log2 fold change [4]: -0.123
log2 fold change [5]: -0.162
log2 fold change [6]: -0.025
log2 fold change [7]: 0.093
log2 fold change [8]: -0.015
log2 fold change [9]: -0.061
log2 fold change [10]: 0.061

POLR3K (UniProt Q9Y2Y1)
Chain of UniProt Q9Y2Y1 (Q9Y2Y1 whole entry, looked up): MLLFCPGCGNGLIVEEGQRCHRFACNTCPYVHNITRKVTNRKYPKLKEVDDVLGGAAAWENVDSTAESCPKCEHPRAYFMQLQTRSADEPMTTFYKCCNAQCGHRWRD
log2 fold change [1]: -0.006
log2 fold change [2]: -0.039
log2 fold change [3]: 0.035
log2 fold change [4]: -0.003
log2 fold change [5]: 0.098
log2 fold change [6]: 0.01
log2 fold change [7]: -0.02
log2 fold change [8]: -0.021
log2 fold change [9]: 0.033
log2 fold change [10]: -0.088

PELO (UniProt Q9BRX2)
log2 fold change [1]: 0.068
log2 fold change [2]: 0.155
log2 fold change [3]: -0.021
log2 fold change [4]: -0.067
log2 fold change [5]: -0.054
log2 fold change [6]: -0.02
log2 fold change [7]: 0.042
log2 fold change [8]: 0.061
log2 fold change [9]: -0.136
log2 fold change [10]: -0.111

PMPCB (UniProt O75439)
log2 fold change [1]: 0.035
log2 fold change [2]: 0.025
log2 fold change [3]: -0.054
log2 fold change [4]: 0.089
log2 fold change [5]: 0.098
log2 fold change [6]: -0.04
log2 fold change [7]: 0.105
log2 fold change [8]: 0.046
log2 fold change [9]: 0.269 (active)
log2 fold change [10]: 0.053

PCTP (UniProt Q9UKL6)
Chain of UniProt Q9UKL6 (Q9UKL6 whole entry, looked up): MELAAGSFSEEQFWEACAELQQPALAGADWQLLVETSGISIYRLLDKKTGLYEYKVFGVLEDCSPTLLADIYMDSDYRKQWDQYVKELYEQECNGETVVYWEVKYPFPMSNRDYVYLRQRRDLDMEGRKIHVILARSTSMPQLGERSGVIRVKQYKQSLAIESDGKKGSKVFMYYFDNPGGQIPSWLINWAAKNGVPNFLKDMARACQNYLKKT
log2 fold change [1]: -0.067
log2 fold change [2]: -0.004
log2 fold change [3]: -0.04
log2 fold change [4]: 0.114
log2 fold change [5]: -0.024
log2 fold change [6]: -0.017
log2 fold change [7]: 0.065
log2 fold change [8]: 0.036
log2 fold change [9]: -0.104
log2 fold change [10]: 0.063

PRIM1 (UniProt P49642)
log2 fold change [1]: 0.046
log2 fold change [2]: 0.01
log2 fold change [3]: -0.034
log2 fold change [4]: -0.055
log2 fold change [5]: -0.161
log2 fold change [6]: -0.009
log2 fold change [7]: -0.033
log2 fold change [8]: 0.009
log2 fold change [9]: -0.073
log2 fold change [10]: 0.06

PPIL2 (UniProt Q13356)
Chain of UniProt Q13356 (Q13356 whole entry, looked up): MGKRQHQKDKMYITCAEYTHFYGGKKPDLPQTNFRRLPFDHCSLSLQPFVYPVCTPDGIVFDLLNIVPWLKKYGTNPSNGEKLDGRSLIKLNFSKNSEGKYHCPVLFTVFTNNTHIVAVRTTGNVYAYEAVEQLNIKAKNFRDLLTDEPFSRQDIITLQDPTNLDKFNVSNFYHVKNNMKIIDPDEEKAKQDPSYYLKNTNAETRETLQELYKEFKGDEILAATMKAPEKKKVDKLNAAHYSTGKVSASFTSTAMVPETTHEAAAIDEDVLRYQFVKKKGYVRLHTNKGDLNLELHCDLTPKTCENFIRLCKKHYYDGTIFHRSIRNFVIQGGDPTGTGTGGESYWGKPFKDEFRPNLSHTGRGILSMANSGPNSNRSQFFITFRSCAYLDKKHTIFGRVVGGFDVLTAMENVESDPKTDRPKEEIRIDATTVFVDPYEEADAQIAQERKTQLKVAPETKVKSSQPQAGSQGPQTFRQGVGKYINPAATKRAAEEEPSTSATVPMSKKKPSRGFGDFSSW
log2 fold change [1]: -0.008
log2 fold change [2]: 0.032
log2 fold change [3]: -0.056
log2 fold change [4]: -0.086
log2 fold change [5]: -0.127
log2 fold change [6]: 0.068
log2 fold change [7]: 0.03
log2 fold change [8]: 0.046
log2 fold change [9]: -0.142
log2 fold change [10]: 0.011

PRKAB2 (UniProt O43741)
Chain of UniProt O43741 (O43741 whole entry, looked up): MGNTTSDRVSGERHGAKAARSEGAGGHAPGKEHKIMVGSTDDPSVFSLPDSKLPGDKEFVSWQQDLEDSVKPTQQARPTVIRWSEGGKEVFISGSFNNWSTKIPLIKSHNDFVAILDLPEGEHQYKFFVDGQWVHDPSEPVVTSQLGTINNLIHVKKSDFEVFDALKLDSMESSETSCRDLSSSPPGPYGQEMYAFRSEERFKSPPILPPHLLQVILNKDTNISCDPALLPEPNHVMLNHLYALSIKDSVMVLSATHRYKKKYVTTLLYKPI
log2 fold change [1]: 0.027
log2 fold change [2]: -0.01
log2 fold change [3]: -0.022
log2 fold change [4]: -0.184
log2 fold change [5]: -0.16
log2 fold change [6]: 0.082
log2 fold change [7]: 0.142
log2 fold change [8]: -0.034
log2 fold change [9]: -0.046
log2 fold change [10]: -0.02

PRKCB isoform 2 (UniProt P05771)
log2 fold change [1]: -0.037
log2 fold change [2]: 0.025
log2 fold change [3]: -0.022
log2 fold change [4]: -0.3 (active)
log2 fold change [5]: -0.054
log2 fold change [6]: 0.034
log2 fold change [7]: 0.04
log2 fold change [8]: 0
log2 fold change [9]: -0.051
log2 fold change [10]: 0.054

PRPSAP2 (UniProt O60256)
log2 fold change [1]: -0.034
log2 fold change [2]: 0.124
log2 fold change [3]: -0.024
log2 fold change [4]: 0.064
log2 fold change [5]: -0.028
log2 fold change [6]: -0.005
log2 fold change [7]: -0.037
log2 fold change [8]: -0.018
log2 fold change [9]: 0.023
log2 fold change [10]: -0.008

PI4K2A (UniProt Q9BTU6)
Chain of UniProt Q9BTU6 (Q9BTU6 whole entry, looked up): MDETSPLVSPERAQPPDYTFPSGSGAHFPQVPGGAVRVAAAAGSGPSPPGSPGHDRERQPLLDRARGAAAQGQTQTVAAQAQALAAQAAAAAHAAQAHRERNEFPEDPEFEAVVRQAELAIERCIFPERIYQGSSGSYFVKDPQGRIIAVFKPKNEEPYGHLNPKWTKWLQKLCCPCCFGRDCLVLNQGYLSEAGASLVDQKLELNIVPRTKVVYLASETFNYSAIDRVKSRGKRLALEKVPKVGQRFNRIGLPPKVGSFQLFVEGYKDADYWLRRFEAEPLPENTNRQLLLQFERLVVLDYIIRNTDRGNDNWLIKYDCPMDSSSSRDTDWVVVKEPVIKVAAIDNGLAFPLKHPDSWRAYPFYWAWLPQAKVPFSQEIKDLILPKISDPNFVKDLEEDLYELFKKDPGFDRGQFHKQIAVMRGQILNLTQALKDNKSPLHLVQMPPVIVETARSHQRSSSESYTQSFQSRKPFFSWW
log2 fold change [1]: -0.127
log2 fold change [2]: -0.042
log2 fold change [3]: 0.004
log2 fold change [4]: 0.037
log2 fold change [5]: -0.011
log2 fold change [6]: 0.076
log2 fold change [7]: 0.002
log2 fold change [8]: 0.056
log2 fold change [9]: 0.031
log2 fold change [10]: -0.006

PECAM1 (UniProt P16284)
log2 fold change [1]: -0.075
log2 fold change [2]: -0.011
log2 fold change [3]: 0.087
log2 fold change [4]: 0.097
log2 fold change [5]: 0.031
log2 fold change [6]: 0
log2 fold change [7]: -0.019
log2 fold change [8]: -0.013
log2 fold change [9]: 0.015
log2 fold change [10]: 0.022

PKM (UniProt P14618)
log2 fold change [1]: -0.023
log2 fold change [2]: -0.012
log2 fold change [3]: -0.011
log2 fold change [4]: -0.004
log2 fold change [5]: 0.024
log2 fold change [6]: -0.009
log2 fold change [7]: 0.015
log2 fold change [8]: 0.006
log2 fold change [9]: 0.005
log2 fold change [10]: 0.035

PTTG1 (UniProt O95997)
Chain of UniProt O95997 (O95997 whole entry, looked up): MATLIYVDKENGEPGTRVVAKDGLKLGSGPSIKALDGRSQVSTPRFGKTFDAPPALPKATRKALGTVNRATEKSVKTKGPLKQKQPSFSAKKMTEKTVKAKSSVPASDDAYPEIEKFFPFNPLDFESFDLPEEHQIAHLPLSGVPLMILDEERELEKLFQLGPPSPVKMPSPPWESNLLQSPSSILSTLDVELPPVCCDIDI
log2 fold change [1]: 0.062
log2 fold change [2]: 0.021
log2 fold change [3]: -0.025
log2 fold change [4]: -0.011
log2 fold change [5]: 0.031
log2 fold change [6]: -0.116
log2 fold change [7]: 0.024
log2 fold change [8]: -0.066
log2 fold change [9]: -0.013
log2 fold change [10]: 0.033

PSMC4 (UniProt P43686)
log2 fold change [1]: 0.087
log2 fold change [2]: 0
log2 fold change [3]: -0.013
log2 fold change [4]: 0.05
log2 fold change [5]: 0.052
log2 fold change [6]: -0.019
log2 fold change [7]: -0.128
log2 fold change [8]: -0.037
log2 fold change [9]: 0.117
log2 fold change [10]: -0.012

PPIL4 (UniProt Q8WUA2)
log2 fold change [1]: -0.001
log2 fold change [2]: 0.002
log2 fold change [3]: 0.002
log2 fold change [4]: -0.483 (active)
log2 fold change [5]: -0.065
log2 fold change [6]: -0.113
log2 fold change [7]: -0.031
log2 fold change [8]: -0.018
log2 fold change [9]: -0.01
log2 fold change [10]: 0.005

PEX11B (UniProt O96011)
log2 fold change [1]: -0.022
log2 fold change [2]: 0.081
log2 fold change [3]: 0.04
log2 fold change [4]: 0.041
log2 fold change [5]: -0.071
log2 fold change [6]: -0.043
log2 fold change [7]: 0.049
log2 fold change [8]: 0.01
log2 fold change [9]: -0.063
log2 fold change [10]: 0.058

PC (UniProt P11498)
log2 fold change [1]: 0.096
log2 fold change [2]: 0.102
log2 fold change [3]: -0.014
log2 fold change [4]: 0.121
log2 fold change [5]: 0.005
log2 fold change [6]: -0.007
log2 fold change [7]: 0.047
log2 fold change [8]: 0.074
log2 fold change [9]: -0.097
log2 fold change [10]: 0.024

PSMD13 (UniProt Q9UNM6)
log2 fold change [1]: 0.126
log2 fold change [2]: 0.003
log2 fold change [3]: -0.002
log2 fold change [4]: 0.082
log2 fold change [5]: 0.023
log2 fold change [6]: -0.018
log2 fold change [7]: -0.114
log2 fold change [8]: -0.008
log2 fold change [9]: 0.095
log2 fold change [10]: -0.019

PPP1R12A (UniProt O14974)
log2 fold change [1]: -0.041
log2 fold change [2]: -0.02
log2 fold change [3]: -0.027
log2 fold change [4]: -0.302
log2 fold change [5]: -0.108
log2 fold change [6]: -0.118
log2 fold change [7]: -0.002
log2 fold change [8]: 0.02
log2 fold change [9]: -0.023
log2 fold change [10]: 0.07

PNPLA8 (UniProt Q9NP80)
log2 fold change [1]: -0.04
log2 fold change [2]: -0.13
log2 fold change [3]: 0.036
log2 fold change [4]: -0.026
log2 fold change [5]: -0.055
log2 fold change [6]: 0.038
log2 fold change [7]: 0.036
log2 fold change [8]: -0.063
log2 fold change [9]: 0.053
log2 fold change [10]: 0.095

PPP1R35 (UniProt Q8TAP8)
log2 fold change [1]: -0.039
log2 fold change [2]: 0.058
log2 fold change [3]: 0.008
log2 fold change [4]: -0.031
log2 fold change [5]: -0.04
log2 fold change [6]: -0.095
log2 fold change [7]: -0.024
log2 fold change [8]: -0.042
log2 fold change [9]: -0.022
log2 fold change [10]: 0.065

PCGF2 (UniProt P35227)
log2 fold change [1]: 0.015
log2 fold change [2]: -0.035
log2 fold change [3]: -0.097
log2 fold change [4]: -0.235
log2 fold change [5]: -0.127
log2 fold change [6]: 0.028
log2 fold change [7]: 0.004
log2 fold change [8]: 0.081
log2 fold change [9]: 0.001
log2 fold change [10]: -0.001

PARP1 (UniProt P09874)
log2 fold change [1]: 0.05
log2 fold change [2]: -0.009
log2 fold change [3]: -0.028
log2 fold change [4]: -0.112
log2 fold change [5]: -0.245
log2 fold change [6]: 0.178
log2 fold change [7]: 0.026
log2 fold change [8]: 0.131
log2 fold change [9]: -0.117
log2 fold change [10]: 0.044

PRCP (UniProt P42785)
log2 fold change [1]: -0.209
log2 fold change [2]: -0.018
log2 fold change [3]: 0.011
log2 fold change [4]: 0.009
log2 fold change [5]: -0.021
log2 fold change [6]: -0.009
log2 fold change [7]: 0.02
log2 fold change [8]: 0.008
log2 fold change [9]: 0.055
log2 fold change [10]: 0.057

PITRM1 isoform 2 (UniProt Q5JRX3)
Chain of UniProt Q5JRX3 (Q5JRX3 whole entry, looked up): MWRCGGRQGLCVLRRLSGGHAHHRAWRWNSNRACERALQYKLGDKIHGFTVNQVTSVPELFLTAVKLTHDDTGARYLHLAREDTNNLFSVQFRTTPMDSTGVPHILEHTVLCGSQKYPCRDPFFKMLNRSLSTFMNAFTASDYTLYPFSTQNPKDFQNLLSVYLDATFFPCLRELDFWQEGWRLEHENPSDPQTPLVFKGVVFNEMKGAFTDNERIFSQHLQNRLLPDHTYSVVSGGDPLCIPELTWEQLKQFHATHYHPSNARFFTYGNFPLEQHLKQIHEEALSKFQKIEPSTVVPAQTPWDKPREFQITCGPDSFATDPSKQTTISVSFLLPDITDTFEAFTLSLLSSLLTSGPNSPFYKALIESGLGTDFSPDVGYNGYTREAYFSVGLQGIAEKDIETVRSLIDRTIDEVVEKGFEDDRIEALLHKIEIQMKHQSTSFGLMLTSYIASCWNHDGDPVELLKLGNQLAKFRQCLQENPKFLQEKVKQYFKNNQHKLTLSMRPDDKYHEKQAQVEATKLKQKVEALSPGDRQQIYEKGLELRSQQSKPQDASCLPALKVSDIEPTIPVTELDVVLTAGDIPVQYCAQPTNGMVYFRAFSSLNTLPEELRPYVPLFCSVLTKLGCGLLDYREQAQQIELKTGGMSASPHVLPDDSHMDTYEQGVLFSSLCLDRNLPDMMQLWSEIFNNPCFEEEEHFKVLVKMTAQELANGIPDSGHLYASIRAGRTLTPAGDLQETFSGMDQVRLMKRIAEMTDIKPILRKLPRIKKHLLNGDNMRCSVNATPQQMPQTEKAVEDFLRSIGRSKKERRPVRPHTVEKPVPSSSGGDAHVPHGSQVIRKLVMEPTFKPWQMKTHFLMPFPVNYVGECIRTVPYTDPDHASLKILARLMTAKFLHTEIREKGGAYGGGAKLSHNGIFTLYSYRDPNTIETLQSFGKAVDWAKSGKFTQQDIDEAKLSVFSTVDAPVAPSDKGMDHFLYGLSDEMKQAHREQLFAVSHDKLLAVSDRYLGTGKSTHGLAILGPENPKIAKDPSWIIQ
log2 fold change [1]: -0.052
log2 fold change [2]: -0.039
log2 fold change [3]: -0.108
log2 fold change [4]: 0.01
log2 fold change [5]: -0.132
log2 fold change [6]: -0.088
log2 fold change [7]: 0.119
log2 fold change [8]: -0.004
log2 fold change [9]: 0.003
log2 fold change [10]: 0.005

PSMC5 (UniProt P62195)
Chain of UniProt P62195 (P62195 whole entry, looked up): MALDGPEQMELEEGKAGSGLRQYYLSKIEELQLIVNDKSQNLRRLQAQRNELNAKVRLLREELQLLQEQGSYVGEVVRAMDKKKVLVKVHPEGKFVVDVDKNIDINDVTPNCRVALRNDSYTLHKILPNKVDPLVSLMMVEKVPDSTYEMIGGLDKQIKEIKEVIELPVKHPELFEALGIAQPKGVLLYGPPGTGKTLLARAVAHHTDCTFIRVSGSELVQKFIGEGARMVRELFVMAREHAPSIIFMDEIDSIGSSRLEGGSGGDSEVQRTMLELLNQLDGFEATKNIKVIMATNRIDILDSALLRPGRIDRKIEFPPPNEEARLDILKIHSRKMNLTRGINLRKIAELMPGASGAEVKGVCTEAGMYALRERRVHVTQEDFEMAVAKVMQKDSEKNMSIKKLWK
log2 fold change [1]: 0.078
log2 fold change [2]: 0.035
log2 fold change [3]: -0.041
log2 fold change [4]: 0.035
log2 fold change [5]: 0.033
log2 fold change [6]: -0.014
log2 fold change [7]: -0.113
log2 fold change [8]: -0.006
log2 fold change [9]: 0.09
log2 fold change [10]: -0.014

PPP2R5A (UniProt Q15172)
Chain of UniProt Q15172 (Q15172 whole entry, looked up): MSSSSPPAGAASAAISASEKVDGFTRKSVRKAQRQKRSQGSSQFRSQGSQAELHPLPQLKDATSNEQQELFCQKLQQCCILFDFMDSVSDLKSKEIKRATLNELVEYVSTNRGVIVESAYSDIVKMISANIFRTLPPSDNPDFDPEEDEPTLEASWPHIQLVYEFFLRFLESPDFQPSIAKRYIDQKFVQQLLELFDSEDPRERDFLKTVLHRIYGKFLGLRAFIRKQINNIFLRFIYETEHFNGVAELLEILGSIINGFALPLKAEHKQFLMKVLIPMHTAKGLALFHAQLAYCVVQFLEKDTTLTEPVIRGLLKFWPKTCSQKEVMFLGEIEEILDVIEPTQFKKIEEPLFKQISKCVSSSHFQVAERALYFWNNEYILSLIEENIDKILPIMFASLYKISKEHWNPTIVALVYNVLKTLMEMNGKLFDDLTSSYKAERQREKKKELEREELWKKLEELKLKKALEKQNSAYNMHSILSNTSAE
log2 fold change [1]: -0.008
log2 fold change [2]: 0.027
log2 fold change [3]: -0.075
log2 fold change [4]: -0.039
log2 fold change [5]: -0.205
log2 fold change [6]: 0.006
log2 fold change [7]: 0.032
log2 fold change [8]: 0.006
log2 fold change [9]: -0.179
log2 fold change [10]: 0.012

PLCB3 (UniProt Q01970)
Chain of UniProt Q01970 (Q01970 whole entry, looked up): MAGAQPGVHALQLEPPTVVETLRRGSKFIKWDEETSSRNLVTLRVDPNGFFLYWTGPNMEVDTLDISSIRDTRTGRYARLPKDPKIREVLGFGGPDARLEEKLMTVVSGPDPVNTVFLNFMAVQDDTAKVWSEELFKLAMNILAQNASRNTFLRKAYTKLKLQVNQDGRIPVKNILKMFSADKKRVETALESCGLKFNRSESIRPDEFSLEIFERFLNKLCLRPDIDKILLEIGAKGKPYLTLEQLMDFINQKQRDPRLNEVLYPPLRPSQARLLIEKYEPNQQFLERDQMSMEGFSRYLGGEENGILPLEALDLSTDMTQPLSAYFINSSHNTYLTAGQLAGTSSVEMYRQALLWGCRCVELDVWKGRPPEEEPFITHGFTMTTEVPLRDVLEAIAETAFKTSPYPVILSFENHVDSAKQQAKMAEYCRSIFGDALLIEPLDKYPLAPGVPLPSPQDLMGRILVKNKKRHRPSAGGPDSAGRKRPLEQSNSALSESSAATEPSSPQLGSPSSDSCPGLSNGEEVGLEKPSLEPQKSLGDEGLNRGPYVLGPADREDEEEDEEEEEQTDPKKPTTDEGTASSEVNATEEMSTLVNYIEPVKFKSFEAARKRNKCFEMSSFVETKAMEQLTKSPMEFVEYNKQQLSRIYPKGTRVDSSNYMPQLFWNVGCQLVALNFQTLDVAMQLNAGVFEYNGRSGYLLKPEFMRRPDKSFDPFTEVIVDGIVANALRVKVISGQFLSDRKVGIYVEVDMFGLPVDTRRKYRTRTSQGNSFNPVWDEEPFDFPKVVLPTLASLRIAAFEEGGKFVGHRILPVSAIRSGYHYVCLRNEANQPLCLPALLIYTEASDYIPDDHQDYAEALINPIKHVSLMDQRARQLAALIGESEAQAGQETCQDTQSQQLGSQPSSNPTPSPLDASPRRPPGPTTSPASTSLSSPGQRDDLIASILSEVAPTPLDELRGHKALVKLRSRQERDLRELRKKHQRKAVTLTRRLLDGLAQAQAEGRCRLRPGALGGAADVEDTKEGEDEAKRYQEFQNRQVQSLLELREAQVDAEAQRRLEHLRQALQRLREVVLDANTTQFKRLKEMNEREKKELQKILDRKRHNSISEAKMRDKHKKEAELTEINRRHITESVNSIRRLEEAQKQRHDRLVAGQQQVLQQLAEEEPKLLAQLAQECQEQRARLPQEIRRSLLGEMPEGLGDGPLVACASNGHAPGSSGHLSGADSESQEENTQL
log2 fold change [1]: -0.059
log2 fold change [2]: -0.084
log2 fold change [3]: -0.104
log2 fold change [4]: 0.033
log2 fold change [5]: -0.092
log2 fold change [6]: -0.006
log2 fold change [7]: -0.006
log2 fold change [8]: 0.061
log2 fold change [9]: -0.039
log2 fold change [10]: 0.003
